Only a selection was taken, and hits are over-represented in it overall.
RMI FANCM FP: disruptors of RMI1/RMI2 association with MM2 peptide – biochemical, fluorescence polarization, human, primary screen | RMI core complex with F-MM2 peptide; stronger effect = lower value | AID 1159607, 2016 | FP signal (polarization) at 33 µM | RMI core complex (RMI1/RMI2) binding to FANCM MM2 peptide, human | 70,000 compounds, 0.58% hits; in the data active = FP signal below about 40
Numbers stand for hits; 0 = inactive; ! = not confirmed by another sample.

SMILES | RMI FANCM FP
CCN(CC)S(=O)(=O)c1ccc(C(=O)Nc2ccc(Cl)cc2C(=O)c2ccccc2Cl)cc1 | 0
CC12CCC(O)CC1CCC1C2CCC2(C)C(O)/C(=C/c3ccc(C(F)(F)F)cc3)CC12 (centres undefined) | 0
CCN(CC)C(=O)N[C@@H]1C[C@@H]2c3cccc4[nH]cc(c34)C[C@H]2N(C)C1 | 0
c1ccc2[nH]c(C3CCCNC3)nc2c1 (centres undefined) | 0
CC12CCC3C(CCC4CC(O)CCC43C)C1C/C(=C\c1cccc(Cl)c1Cl)C2=O (centres undefined) | 0
Cc1csc(CN2CCN(C(=O)COc3ccccc3C)CC2)n1 | 0
COc1ccc(OC)c2sc(N(CCN(C)C)C(=O)COc3ccc(Cl)cc3)nc12 | 0
COc1cc2ccccc2cc1C(=O)Nc1ccc(Br)cc1C(=O)c1ccccc1Cl | 0
CC[C@@]1(O)C[C@H](O)c2c(cc3c(c2O)C(=O)c2c(O)ccc(O)c2C3=O)[C@H]1C(=O)OC | 26
CC(N)C(c1ccccc1)N1CCN(C)CC1 (centres undefined) | 0
CCOc1ccc(/C=C2\CC3C4CCC5CCCCC5(C)C4CCC3(C)C2O)cc1 (centres undefined) | 0
CC[C@@]1(O)C[C@H](O[C@H]2C[C@H](N(C)C)[C@H](O)[C@H](C)O2)c2c(cc3c(c2O)C(=O)c2c(O)ccc(O)c2C3=O)[C@H]1C(=O)OC | 0
O=[N+]([O-])c1ccc(SCCO)c2nonc12 | 0
CC(CO)NC(=O)C1C=C2c3cccc4[nH]cc(c34)C[C@H]2N(C)C1 (some centres undefined) | 0
CC[C@@]1(O)C[C@H](O[C@H]2C[C@H](N(C)C)[C@H](O)[C@H](C)O2)c2c(cc3c(c2O)C(=O)c2c(O)cccc2C3=O)[C@H]1C(=O)OC | 0
CC(=O)O[C@H]1CC[C@@]2(C)C(=CC[C@@H]3[C@@H]2CC[C@]2(C)C(=O)CC[C@@H]32)C1 | 9
O=C(/C=C/c1cccs1)C(=O)Nc1ccc(Br)cc1C(=O)c1ccccc1Cl | 30
COc1cc(C(=O)Nc2ccc(Cl)cc2C(=O)c2ccccc2Cl)cc(OC)c1OC | 0
CCN(CC)C(=O)N[C@H]1C=C2c3cccc4[nH]cc(c34)C[C@H]2N(C)C1 | 20
CC(C)(O)[C@@H]1[C@H]2OC(=O)[C@@H]1[C@]1(O)C[C@H]3O[C@]34C(=O)O[C@H]2[C@]14C (tested in a mixture with another compound) | 30
O=C(Nc1ccc(Br)cc1C(=O)c1ccccc1)c1ccc2c(c1)CCCC2 | 0
CC(C)(O)[C@@H]1[C@H]2OC(=O)[C@@H]1[C@]1(O)C[C@H]3O[C@]34C(=O)O[C@H]2[C@]14C | 0
CNC(=O)O/N=C1/CC(C)(C)Cc2csc(SC)c21 | 0
O=C(CN1C(=O)CCC1=O)C(=O)Nc1ccc(Br)cc1C(=O)c1ccccc1Cl | 0
CC(=O)O[C@@H]1CC[C@]2(C)C3CC[C@]4(C)C(=O)CCC4C3CC[C@H]2C1 (some centres undefined) | 0
SMILES | RMI FANCM FP
C[C@]12CC[C@H](O)CC1=CC[C@@H]1[C@@H]2CC[C@@]2(C)[C@H]1CC[C@]2(C)O | 0
CC(=O)c1cccc(NC(=O)c2cccn(Cc3ccccc3C)c2=O)c1 | 0
O=C(/C=C/c1ccccc1)Nc1ccc(Br)cc1C(=O)c1ccccc1Cl | 0
COC(=O)C1=C(N)Oc2cc(C)[nH]c(=O)c2C12C(=O)N(Cc1ccc(Cl)cc1)c1ccccc12 (centres undefined) | 0
O=C(Cc1ccccc1)NC(O)C(Cl)(Cl)Cl (centres undefined) | 0
Cc1ccccc1Cn1cccc(C(=O)Nc2cccc(Cl)c2Cl)c1=O | 10
CC(C)(C)NCC(O)c1cc(Cl)c(N)c(Cl)c1 (centres undefined) | 4!
Cc1cccc(NC(=O)c2cccn(Cc3ccc(Br)cc3)c2=O)c1C | 0
CCCCC(=O)Nc1ccc2nc(C)n(-c3ccc(Cl)cc3)c(=O)c2c1 | 0
CN(C)C(=O)Oc1ccc2c(c1)OCO2 | 0

Screens (PubChem BioAssay)
